High-throughput results from PubChem.
TIM10 inh: inhibits growth of TIM10 yeast strain; S. cerevisiae TIM10 strain growth, BacTiter-Glo luminescence, 24 h; inhibition, % at 10 µM; 1.4% of 330,000 active;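 active = inhibition of 40% or more at the single tested concentration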;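 note: wild-type TIM10 isogenic control strain grown at permissive 25 °C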
SKKanGAS inh: inhibitors of SKKanGAS S. pyogenes growth in kanamycin (SK-promoter or general growth effect). BacTiter-Glo, 6 h. inhibition, % at 7.5 µM. 1.3% of 300,000 active;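 active = mean replicate score, as percent of positive control median, at least 50; inconclusive = mean below 50 but one replicate at or above 50; inactive = mean and every replicate below 50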;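 note: strain carries kanamycin resistance gene driven by streptokinase promoter and grows in 40 µg/ml kanamycin; loss of luminescence reflects streptokinase promoter inhibition or plain growth inhibition; 0% = median of DMSO wells and 100% = positive control at its reference dose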
tim10-1 inh: tim10-1 yeast growth inhibition; S. cerevisiae tim10-1 ts strain growth, BacTiter-Glo, 24 h; inhibition, % at 20 µM; 2.2% of 330,000 active;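 active = inhibition of at least 40%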;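 note: mutant grown at 25 °C; 0% = DMSO wells with yeast and 100% = wells holding no yeast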
PfHsp90 yeast 2: reduces growth (ATP signal) of yeast expressing P. falciparum Hsp90; AID 504621; inhibition, % at 9.4 µM; S. cerevisiae expressing PfHsp90, BacTiter-Glo ATP, 48 h; yeast lacking PDR1 and PDR3 efflux regulators; 0.32% of 310,000 active;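 active = every replicate shows inhibition above about 80%, whatever the replicate mean, limit read from the data; inconclusive = mean inhibition reaches the set limit but some replicate falls short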;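 note: 0% = DMSO neutral controls and 100% = 20 µM radicicol positive controls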
EBI2 antag: antagonists of human EBI2 receptor. P32249. EBI2 beta-arrestin recruitment, luminescence, 7a,25-OHC stimulated. inhibition, % at 5 µM. 0.81% of 360,000 active; in the data active = inhibition above about 38%;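 note: enzyme fragment complementation signal reports receptor beta-arrestin coupling in cells; 0% = agonist plus DMSO wells and 100% = wells without agonist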
Target sequence (P32249 whole entry, looked up, the tested form may be a part): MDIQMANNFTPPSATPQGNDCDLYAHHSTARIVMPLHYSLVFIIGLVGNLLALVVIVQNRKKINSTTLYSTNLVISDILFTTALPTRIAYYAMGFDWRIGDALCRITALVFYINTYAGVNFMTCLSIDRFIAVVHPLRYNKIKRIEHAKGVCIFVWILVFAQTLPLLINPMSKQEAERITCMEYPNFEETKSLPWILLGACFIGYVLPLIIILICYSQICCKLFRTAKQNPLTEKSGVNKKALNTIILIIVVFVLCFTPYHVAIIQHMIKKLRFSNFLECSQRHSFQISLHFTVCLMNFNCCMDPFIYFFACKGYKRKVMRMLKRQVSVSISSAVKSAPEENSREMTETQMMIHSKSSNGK
tim23-1 inh: growth inhibitors of tim23-1 mutant yeast. S. cerevisiae tim23-1 growth, BacTiter-Glo luminescence, 24 h. inhibition, % at 20 µM. 1.3% of 330,000 active. AID 463212;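 active = growth inhibition of the mutant yeast at or above 50%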;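 note: temperature-sensitive mutant grown at 25 °C; plate controls were DMSO-treated mutant yeast for no effect and medium wells lacking yeast for full effect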
tim10-1 confirm: tim10-1 yeast growth inhibition, confirmed. AID 463213. 56% of 7,400 active. S. cerevisiae tim10-1 ts strain growth, BacTiter-Glo, 24 h. inhibition, % at 20 µM. shares compounds with tim10-1 inh;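 active = inhibition of yeast growth at or above a set limit in either of two repeat tests at 20 µM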;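 note: tim10-1 mutant grown at permissive 25 °C to find synthetic lethal compounds; 0% = DMSO yeast wells and 100% = medium wells without yeast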
TIM10 conf: TIM10 yeast growth inhibition, confirmed. shares compounds with TIM10 inh. 63% of 4,600 active. inhibition, % at 10 µM. S. cerevisiae tim10 strain growth, BacTiter-Glo luminescence, 24 h. AID 463215;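 active = inhibition of yeast growth at or above a set limit in either of two replicates at 10 µM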;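 note: this counterscreen used the strain with wild-type TIM10; 0% = yeast with DMSO and 100% = medium wells lacking yeast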
tim23-1 conf: tim23-1 yeast growth inhibition, confirmed; AID 463218; shares compounds with tim23-1 inh; inhibition, % at 20 µM; S. cerevisiae tim23-1 growth, BacTiter-Glo luminescence, 24 h; 83% of 4,400 active;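 active = inhibition above about 39% in either of two replicate wells at 20 µM, limit read from the data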;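 note: temperature-sensitive tim23-1 mutant grown at 25 °C; 0% = DMSO wells with yeast and 100% = medium wells without yeast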
* = called active by the depositor. This is a sample that favours compounds with a hit; in the whole collection about 4.7% have one here.

Results for O=C(NC1=NCCS1)c1cc(-c2cccs2)nc2ccccc12 ?
TIM10 inh: 46*; SKKanGAS inh: 1; tim10-1 inh: 48*; PfHsp90 yeast 2: -11; EBI2 antag: 0; tim23-1 inh: 50*; tim10-1 confirm: 46*; TIM10 conf: 31*; tim23-1 conf: 54*

How did COc1ccc(-c2cn3c(C)c(C(=O)N4CCN(c5ccccc5F)CC4)sc3n2)cc1 do in these assays?
TIM10 inh: 36; SKKanGAS inh: 37; tim10-1 inh: 56*; PfHsp90 yeast 2: 10; EBI2 antag: 2; tim23-1 inh: 56*; tim10-1 confirm: 55*; tim23-1 conf: 67*

Results for Cc1cccc(C)c1NC(=O)Nc1ccc(S(N)(=O)=O)cc1 ?
TIM10 inh: 10; SKKanGAS inh: -1; tim10-1 inh: -1; PfHsp90 yeast 2: -11; EBI2 antag: -7; tim23-1 inh: 4

Results for CC(=O)Oc1c(Cl)c(N2CCOCC2)c(OC(C)=O)c2ccccc12 ?
TIM10 inh: 39; SKKanGAS inh: 6; tim10-1 inh: 49*; PfHsp90 yeast 2: -12; EBI2 antag: -2; tim23-1 inh: 53*; tim10-1 confirm: 41*; tim23-1 conf: 41*

Results for Cc1oc2c(c1C(=O)N1CCC(C)CC1)C(=O)c1ccccc1C2=O ?
TIM10 inh: 45*; SKKanGAS inh: 14; tim10-1 inh: 52*; tim23-1 inh: 74*; tim10-1 confirm: 43*; TIM10 conf: 40*; tim23-1 conf: 67*

What do the screens show for `Cc1ccccc1S(=O)(=O)N(C)C[C@H]1OCc2cnnn2CCCC(=O)N([C@H](C)CO)C[C@H]1C`?
EBI2 antag: 0

Results for Cc1cc(C)n(C(C[N+](=O)[O-])c2ccc(Cl)cc2)n1 (configuration not stated) ?
TIM10 inh: 77*; SKKanGAS inh: 32; tim10-1 inh: 42*; PfHsp90 yeast 2: 7; EBI2 antag: -8; tim23-1 inh: 76*; tim10-1 confirm: 54*; TIM10 conf: 68*; tim23-1 conf: 30

Results for O=Cc1coc2ccc3ccccc3c2c1=O ?
TIM10 inh: 28; SKKanGAS inh: -7; tim10-1 inh: 50*; PfHsp90 yeast 2: 3; EBI2 antag: 1; tim23-1 inh: 76*; tim10-1 confirm: 28; tim23-1 conf: 74*

What do the screens show for `Cc1ccc(/C=C/C(=O)NC2CCCCCCC2)o1`?
TIM10 inh: 46*; SKKanGAS inh: 5; tim10-1 inh: 55*; PfHsp90 yeast 2: -8; EBI2 antag: 17; tim23-1 inh: 52*; tim10-1 confirm: 57*; TIM10 conf: 38*; tim23-1 conf: 58*

What do the screens show for `S=C(NCc1cccs1)Nc1cccc(Cl)c1Cl`?
TIM10 inh: 41*; SKKanGAS inh: 6; tim10-1 inh: 50*; PfHsp90 yeast 2: -20; EBI2 antag: -1; tim23-1 inh: 56*; tim10-1 confirm: 32*; TIM10 conf: 5; tim23-1 conf: 56*

What do the screens show for `Cc1cccc(/C(N)=N/OC(=O)c2cccc3ccccc23)c1`?
TIM10 inh: 87*; SKKanGAS inh: 6; tim10-1 inh: 64*; EBI2 antag: -3; tim23-1 inh: 82*; tim10-1 confirm: 54*; TIM10 conf: 85*; tim23-1 conf: 47*

Results for CCC(=O)N(C)C[C@@H]1Oc2ncc(Br)cc2C(=O)N([C@@H](C)CO)C[C@H]1C ?
EBI2 antag: -6

How did COCCN(C(=O)CSc1n[nH]c(-c2ccccc2)n1)c1c(N)n(CC(C)C)c(=O)[nH]c1=O do in these assays?
TIM10 inh: 7; SKKanGAS inh: 16; tim10-1 inh: -5; PfHsp90 yeast 2: -6; EBI2 antag: 1; tim23-1 inh: -11

Results for COc1cc(OC)cc(C(=O)n2cnnc2N)c1 ?
TIM10 inh: 0; SKKanGAS inh: 2; tim10-1 inh: 17; PfHsp90 yeast 2: -6; EBI2 antag: -3; tim23-1 inh: 13
